In assay [1] the target is Bile acid receptor (Homo sapiens) (UniProt Q96RI1). As to the kind of experiment: ATG_IR1_CIS: Attagene CIS-FACTORIAL HepG2 Assay for human Nuclear Receptor Subfamily 1 Group H Member 4 (NR1H4), IR1 submotif (AID 2282946). The settings on record: IR1 reporter transcription, actives raise or lower the signal. Put shortly:
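Cells (human HepG2) carry transiently transfected cis-promoter reporter transcription units. Compounds are incubated 24 h, total RNA is reverse-transcribed and amplified, and labelled fragments are resolved by capillary electrophoresis. Curves use DMSO as baseline.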

Assay [2] can be described thus: ATG_GRE_CIS: Attagene CIS-FACTORIAL HepG2 Assay for human Glucocorticoid Response Elements (GRE) (AID 2282947). The settings on record: HepG2 GRE cis-reporter, Attagene multiplex mRNA; actives raise or lower the signal. Summed up:
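Assay uses human hepatoma HepG2 cells transfected with cis-promoter reporter units, exposed 24 h. mRNA from reporters detected by RT-PCR plus capillary electrophoresis; DMSO serves as negative control and baseline.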

A short description of assay [3]: ATG_ISRE_CIS: Attagene CIS-FACTORIAL HepG2 Assay for human Interferon Regulatory Factor 1 (IRF1) binding to an Interferon-Stimulated Response Element (ISRE) (AID 2282948). The settings on record: HepG2 ISRE cis-reporter (Attagene), mRNA transcription readout; actives raise or lower the signal. Summed up:
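Quantitation relies on labelled RT-PCR fragments separated by capillary electrophoresis. Human HepG2 cells bearing cis-promoter reporter constructs were treated 24 h; DMSO served as baseline for bidirectional fitting.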

The nature of assay [4]: ATG_M_32_CIS: Attagene CIS-FACTORIAL HepG2 Assay for M32 Transcription Factor (Internal Marker) (AID 2282949).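 Note: background control marker of the multiplexed CIS panel rather than a real target.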 The note with it: HepG2 Attagene cis-factorial M32 reporter, mRNA; actives raise or lower the signal. Put shortly: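 Internal background marker read-out: RT-PCR/capillary electrophoresis fluorescence of reporter transcripts from transiently transfected HepG2 cells after 24 h chemical exposure. Activity fitted bidirectionally relative to DMSO negative control.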

The nature of assay [5]: ATG_M_06_CIS: Attagene CIS-FACTORIAL HepG2 Assay for M06 Transcription Factor (Internal Marker) (AID 2282950). The note with it: HepG2 Attagene CIS-FACTORIAL M06 internal marker reporter; actives raise or lower the signal. Put shortly: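 Cells (HepG2, transiently carrying cis-driven reporter units) receive chemical for 24 h before RNA isolation. Reporter cDNA is PCR-amplified, FAM-labelled by primer extension, HpaI-digested and sized on a capillary analyser.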

Assay [6] has as its target Hypoxia-inducible factor 1-alpha (Homo sapiens) (UniProt Q16665). Kind of assay: ATG_HIF1a_CIS: Attagene CIS-FACTORIAL HepG2 Assay for human Hypoxia Inducible Factor 1 (HIF1A) (AID 2282951). The settings on record: HepG2 Attagene cis-factorial HIF1a reporter transcription; actives raise or lower the signal. Put shortly:
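Measures endogenous transcription-factor activity through cis-regulated reporter mRNA in HepG2. Cells dosed 24 h; transcripts quantified by RT-PCR with 6-FAM-labelled products separated by capillary electrophoresis; DMSO serves as negative control.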

Assay [7] deals with Hepatocyte nuclear factor 6 (Homo sapiens) (UniProt Q9UBC0). Kind of assay: ATG_HNF6_CIS: Attagene CIS-FACTORIAL HepG2 Assay for human Hepatocyte Nuclear Factor 6 (HNF6) (AID 2282952). The note with it: HepG2 Attagene cis-factorial HNF6 reporter transcription; actives raise or lower the signal. Summed up: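 Transiently transfected HepG2 cells expressing cis-regulated reporter transcription units were exposed to chemical for 24 h in a 24-well format. Reporter transcript abundance was determined by fluorescence capillary electrophoresis.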
Chain of Hepatocyte nuclear factor 6 (Homo sapiens) (Q9UBC0 whole entry, looked up): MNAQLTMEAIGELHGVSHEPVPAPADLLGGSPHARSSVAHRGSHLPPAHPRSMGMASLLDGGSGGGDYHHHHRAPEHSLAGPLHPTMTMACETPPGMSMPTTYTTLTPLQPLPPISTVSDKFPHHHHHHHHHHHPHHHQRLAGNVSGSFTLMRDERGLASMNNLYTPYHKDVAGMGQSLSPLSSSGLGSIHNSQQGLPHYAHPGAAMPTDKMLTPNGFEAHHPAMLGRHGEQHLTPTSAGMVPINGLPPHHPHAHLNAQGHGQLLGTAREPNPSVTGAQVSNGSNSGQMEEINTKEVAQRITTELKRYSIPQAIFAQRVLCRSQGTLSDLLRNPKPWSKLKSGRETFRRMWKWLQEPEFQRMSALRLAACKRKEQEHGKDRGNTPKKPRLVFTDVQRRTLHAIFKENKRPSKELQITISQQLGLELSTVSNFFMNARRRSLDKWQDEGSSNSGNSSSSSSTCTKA

In assay [8] the target is Heat shock factor protein 1 (Homo sapiens) (UniProt Q00613). Kind of assay: ATG_HSE_CIS: Attagene CIS-FACTORIAL HepG2 Assay for human Heat Shock Transcription Factor 1 (HSE) (AID 2282953). The settings on record: HepG2 HSE cis-reporter, Attagene RNA transcription; actives raise or lower the signal. Summed up: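 Liver-derived HepG2 cells carry transiently introduced multiple reporter units governed by cis promoters. Reporter RNA measured 24 h post-dose through reverse transcription, PCR amplification, fluorescent labelling and capillary electrophoresis, normalised to DMSO.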
Chain of Heat shock factor protein 1 (Homo sapiens) (Q00613 whole entry, looked up): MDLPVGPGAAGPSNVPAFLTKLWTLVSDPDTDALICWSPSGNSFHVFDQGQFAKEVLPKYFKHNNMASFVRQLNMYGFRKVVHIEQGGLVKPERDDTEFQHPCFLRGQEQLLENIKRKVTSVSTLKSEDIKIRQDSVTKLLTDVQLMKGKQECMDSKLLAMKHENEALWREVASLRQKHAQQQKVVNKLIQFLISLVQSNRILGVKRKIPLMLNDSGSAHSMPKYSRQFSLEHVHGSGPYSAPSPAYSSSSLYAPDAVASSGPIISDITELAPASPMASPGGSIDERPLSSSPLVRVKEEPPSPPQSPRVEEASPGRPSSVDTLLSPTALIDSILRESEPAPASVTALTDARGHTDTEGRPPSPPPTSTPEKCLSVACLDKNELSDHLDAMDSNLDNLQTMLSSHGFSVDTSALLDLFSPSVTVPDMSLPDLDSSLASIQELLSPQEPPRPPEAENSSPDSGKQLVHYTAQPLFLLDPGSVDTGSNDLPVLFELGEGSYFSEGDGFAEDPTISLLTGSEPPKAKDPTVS

A short description of assay [9]: ATG_MRE_CIS: Attagene CIS-FACTORIAL HepG2 Assay for human Metal Responsive Element (MRE) (AID 2282954). The note with it: HepG2 MRE cis-reporter transcription, Attagene multiplex; actives raise or lower the signal. Put shortly: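 After a 24 h chemical exposure, transiently transfected HepG2 cells yield RNA whose reporter sequences are amplified, FAM-labelled and sized by capillary electrophoresis. Curves are fitted bidirectionally relative to DMSO.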

A short description of assay [10]: ATG_PBREM_CIS: Attagene CIS-FACTORIAL HepG2 Assay for human Phenobarbital-responsive Enhancer Module (PBREM) (AID 2282955). The settings on record: HepG2 PBREM cis-reporter, Attagene multiplexed transcription; actives raise or lower the signal. Put shortly: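 Fluorescence of labelled reporter cDNA fragments, resolved by capillary electrophoresis, gives mRNA induction in transfected HepG2 cells treated for 24 h; DMSO serves as negative control and baseline.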

Assay [11] has as its target Paired box protein Pax-6 (Homo sapiens) (UniProt P26367). Kind of assay: ATG_Pax6_CIS: Attagene CIS-FACTORIAL HepG2 Assay for human Paired Box 6 (PAX6) (AID 2282956). The note with it: HepG2 CIS-FACTORIAL PAX6 reporter transcription, RNA readout; actives raise or lower the signal. Put shortly:
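After twenty-four hours of chemical exposure, transfected HepG2 cells are harvested for RNA. Cis-promoter reporter transcripts are amplified, fluorescently labelled and sized by capillary electrophoresis, with gain and loss of signal scored against DMSO.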

The nature of assay [12]: ATG_PXRE_CIS: Attagene CIS-FACTORIAL HepG2 Assay for human Pregnane X Receptor Element (PXRE) (AID 2282957). The settings on record: HepG2 Attagene CIS-FACTORIAL PXRE reporter, mRNA; actives raise or lower the signal. Put shortly: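 Cis-element reporter mRNA in human hepatoma HepG2 cells is measured 24 h post-dosing by RT-PCR, primer-extension labeling and capillary electrophoresis; gain or loss of signal is fitted relative to DMSO.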

Assay [13] is described as follows: ATG_PPRE_CIS: Attagene CIS-FACTORIAL HepG2 Assay for human Peroxisome Proliferator-activated Response Element (PPRE) (AID 2282958). The settings on record: HepG2 PPRE cis-element reporter, Attagene transcription factor profiling; actives raise or lower the signal. Summed up:
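Cells are first transfected transiently with the multiplexed reporter library, then dosed for 24 h. Total RNA is reverse-transcribed, amplified, fluorescently end-labeled and HpaI-cut before capillary electrophoresis; activity is fitted bidirectionally against DMSO controls.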

Assay [14] is described as follows: ATG_RORE_CIS: Attagene CIS-FACTORIAL HepG2 Assay for human RAR-related Orphan Receptor Element (RORE) (AID 2282959). The settings on record: HepG2 Attagene cis-factorial RORE reporter, mRNA; actives raise or lower the signal. Summed up: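 Cells were HepG2 carrying transfected cis-regulated reporter constructs, dosed for 24 hours. Total RNA was reverse-transcribed and reporter cDNA amplified, fluorescently labeled and sized by capillary electrophoresis. Activity was fitted bidirectionally relative to DMSO.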

Assay [15] is described as follows: ATG_Sox_CIS: Attagene CIS-FACTORIAL HepG2 Assay for human SRY-box transcription factor (SOX) (AID 2282960). The settings on record: HepG2 Attagene cis-factorial SOX reporter, mRNA; actives raise or lower the signal. Summed up: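 Transient MRTU transfection of HepG2; 24 h compound incubation; TriZol RNA, oligo(dT) RT, PCR, 6-FAM primer extension, HpaI cut, CE. Bidirectional fit, DMSO = baseline.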

Assay [16] deals with Transcription factor Sp1 (Homo sapiens) (UniProt P08047). As to the kind of experiment: ATG_Sp1_CIS: Attagene CIS-FACTORIAL HepG2 Assay for human Specificity Protein 1 (Sp1) (AID 2282961). The note with it: HepG2 Sp1 cis-reporter transcription, actives raise or lower the signal. Summed up: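 Endogenous Sp1 activity was gauged in human liver HepG2 cells bearing transfected reporter units under a cis-regulating promoter. After 24 h dosing, reporter mRNA was quantified by RT-PCR with capillary electrophoresis, and activity fitted bidirectionally versus DMSO.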
Chain of Transcription factor Sp1 (Homo sapiens) (P08047 whole entry, looked up): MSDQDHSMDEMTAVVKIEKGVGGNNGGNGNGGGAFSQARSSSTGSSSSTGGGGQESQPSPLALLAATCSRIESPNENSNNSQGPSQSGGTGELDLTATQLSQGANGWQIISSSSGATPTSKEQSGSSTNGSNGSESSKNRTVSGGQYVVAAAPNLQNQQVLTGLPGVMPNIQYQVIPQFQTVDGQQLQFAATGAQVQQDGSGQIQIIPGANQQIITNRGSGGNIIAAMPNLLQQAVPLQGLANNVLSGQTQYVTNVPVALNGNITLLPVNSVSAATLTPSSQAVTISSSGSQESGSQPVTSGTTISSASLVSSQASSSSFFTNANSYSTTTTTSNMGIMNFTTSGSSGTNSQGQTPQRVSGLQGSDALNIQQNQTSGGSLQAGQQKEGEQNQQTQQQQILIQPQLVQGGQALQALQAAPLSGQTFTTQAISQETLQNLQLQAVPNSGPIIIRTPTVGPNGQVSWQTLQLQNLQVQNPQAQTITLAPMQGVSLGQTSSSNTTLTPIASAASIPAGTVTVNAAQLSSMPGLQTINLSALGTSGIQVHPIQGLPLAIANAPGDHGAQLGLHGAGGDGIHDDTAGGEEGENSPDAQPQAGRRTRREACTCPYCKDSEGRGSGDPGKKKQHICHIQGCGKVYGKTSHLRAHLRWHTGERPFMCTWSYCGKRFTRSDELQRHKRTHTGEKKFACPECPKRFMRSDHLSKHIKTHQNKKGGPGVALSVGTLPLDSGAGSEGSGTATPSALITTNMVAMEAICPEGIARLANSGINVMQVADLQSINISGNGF

A short description of assay [17]: ATG_SREBP_CIS: Attagene CIS-FACTORIAL HepG2 Assay for human Sterol Regulatory Element Binding (SREBP) (AID 2282962). The settings on record: HepG2 Attagene cis-factorial SREBP reporter, mRNA; actives raise or lower the signal. Put shortly: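 Twenty-four hours after chemical dosing of transfected HepG2 cultures, reporter RNA was converted to cDNA, amplified, end-labelled with 6-FAM and resolved by capillary electrophoresis. Responses were fitted relative to DMSO.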

Assay [18] addresses Signal transducer and activator of transcription 3 (Homo sapiens) (UniProt P40763). Kind of assay: ATG_STAT3_CIS: Attagene CIS-FACTORIAL HepG2 Assay for human Signal Transducer and Activator of Transcription 3 (STAT3) (AID 2282963). The settings on record: HepG2, Attagene cis-factorial STAT3 reporter transcription; actives raise or lower the signal. Put shortly: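 After a 24 h compound incubation, total RNA from MRTU-transfected HepG2 cells was converted to cDNA and reporter sequences PCR-amplified, labelled and profiled by capillary electrophoresis. Gain and loss of signal were referenced to DMSO.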

The nature of assay [19]: ATG_TA_CIS: Attagene CIS-FACTORIAL HepG2 Assay for human TA Basal Promoter (AID 2282964). The note with it: HepG2 Attagene CIS-factorial TA basal promoter reporter; actives raise or lower the signal. Put shortly:
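Background internal-marker endpoint from a 52-component HepG2 cis-reporter panel. Cells treated 24 h; reporter transcripts quantified via RT-PCR and CE fluorescence against DMSO baseline.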

The nature of assay [20]: ATG_TCF_b_cat_CIS: Attagene CIS-FACTORIAL HepG2 Assay for human T-Cell-Factor with beta-catenin (TCF/b-cat) (AID 2282965). The settings on record: HepG2 TCF/beta-catenin cis-reporter transcription, actives raise or lower the signal. Put shortly: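 Endogenous transcription factor activity is captured through cis-promoter reporter constructs transiently introduced into human HepG2 liver cells. Induced reporter mRNA is measured after 24 h and fitted bidirectionally relative to DMSO.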

Activity calls are given as the source filed them. Rule for the calls: active = hit-call score of the fitted dose curve at least 0.9, where 1 is the maximum; inactive = score below 0.9.

Chain of Paired box protein Pax-6 (Homo sapiens) (P26367 whole entry, looked up): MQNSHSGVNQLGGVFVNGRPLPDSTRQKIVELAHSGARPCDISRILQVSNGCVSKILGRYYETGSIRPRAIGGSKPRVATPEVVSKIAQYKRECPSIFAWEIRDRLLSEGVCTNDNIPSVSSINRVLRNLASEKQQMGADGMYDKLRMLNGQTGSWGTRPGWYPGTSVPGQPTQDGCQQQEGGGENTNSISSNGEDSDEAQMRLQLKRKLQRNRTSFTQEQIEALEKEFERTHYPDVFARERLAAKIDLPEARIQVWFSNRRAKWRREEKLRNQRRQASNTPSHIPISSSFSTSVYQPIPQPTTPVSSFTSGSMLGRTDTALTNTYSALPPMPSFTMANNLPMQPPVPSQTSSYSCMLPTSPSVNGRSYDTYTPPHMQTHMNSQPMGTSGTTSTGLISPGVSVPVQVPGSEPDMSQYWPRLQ
Chain of Bile acid receptor (Homo sapiens) (Q96RI1 whole entry, looked up, the tested form may be a part): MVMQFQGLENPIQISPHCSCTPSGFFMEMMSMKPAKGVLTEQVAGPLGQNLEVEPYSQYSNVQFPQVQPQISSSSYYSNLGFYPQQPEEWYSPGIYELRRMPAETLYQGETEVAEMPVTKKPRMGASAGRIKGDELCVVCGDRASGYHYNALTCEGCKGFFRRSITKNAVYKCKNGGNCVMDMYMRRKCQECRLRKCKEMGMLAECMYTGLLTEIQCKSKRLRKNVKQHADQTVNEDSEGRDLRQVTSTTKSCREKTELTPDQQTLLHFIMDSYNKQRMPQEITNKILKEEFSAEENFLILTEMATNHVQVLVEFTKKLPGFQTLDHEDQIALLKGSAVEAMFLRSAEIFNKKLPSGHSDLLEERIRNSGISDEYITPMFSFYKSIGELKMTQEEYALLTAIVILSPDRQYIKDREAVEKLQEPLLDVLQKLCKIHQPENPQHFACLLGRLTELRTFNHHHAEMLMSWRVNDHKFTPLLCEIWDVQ
Chain of Hypoxia-inducible factor 1-alpha (Homo sapiens) (Q16665 whole entry, looked up): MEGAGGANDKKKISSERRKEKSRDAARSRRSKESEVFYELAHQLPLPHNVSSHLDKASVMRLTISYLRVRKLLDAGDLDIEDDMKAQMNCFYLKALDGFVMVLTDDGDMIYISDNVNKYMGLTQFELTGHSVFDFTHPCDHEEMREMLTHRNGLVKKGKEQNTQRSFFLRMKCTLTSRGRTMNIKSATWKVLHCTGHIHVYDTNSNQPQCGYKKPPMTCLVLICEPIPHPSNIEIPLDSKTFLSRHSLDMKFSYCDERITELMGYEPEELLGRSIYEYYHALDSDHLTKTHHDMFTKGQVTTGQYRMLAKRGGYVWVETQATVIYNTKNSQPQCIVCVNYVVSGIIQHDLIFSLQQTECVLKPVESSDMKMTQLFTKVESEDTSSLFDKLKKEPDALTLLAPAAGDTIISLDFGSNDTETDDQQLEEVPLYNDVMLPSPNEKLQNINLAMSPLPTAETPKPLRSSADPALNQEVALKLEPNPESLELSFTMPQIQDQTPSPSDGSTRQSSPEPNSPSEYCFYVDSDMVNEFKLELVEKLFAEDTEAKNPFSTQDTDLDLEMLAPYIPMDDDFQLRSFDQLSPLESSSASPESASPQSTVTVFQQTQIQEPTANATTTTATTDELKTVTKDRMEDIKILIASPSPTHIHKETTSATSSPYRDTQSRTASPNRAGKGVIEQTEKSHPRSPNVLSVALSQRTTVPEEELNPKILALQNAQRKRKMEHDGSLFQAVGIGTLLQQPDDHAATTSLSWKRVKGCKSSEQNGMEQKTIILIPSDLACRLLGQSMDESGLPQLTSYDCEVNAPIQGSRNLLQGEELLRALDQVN
Chain of Signal transducer and activator of transcription 3 (Homo sapiens) (P40763 whole entry, looked up): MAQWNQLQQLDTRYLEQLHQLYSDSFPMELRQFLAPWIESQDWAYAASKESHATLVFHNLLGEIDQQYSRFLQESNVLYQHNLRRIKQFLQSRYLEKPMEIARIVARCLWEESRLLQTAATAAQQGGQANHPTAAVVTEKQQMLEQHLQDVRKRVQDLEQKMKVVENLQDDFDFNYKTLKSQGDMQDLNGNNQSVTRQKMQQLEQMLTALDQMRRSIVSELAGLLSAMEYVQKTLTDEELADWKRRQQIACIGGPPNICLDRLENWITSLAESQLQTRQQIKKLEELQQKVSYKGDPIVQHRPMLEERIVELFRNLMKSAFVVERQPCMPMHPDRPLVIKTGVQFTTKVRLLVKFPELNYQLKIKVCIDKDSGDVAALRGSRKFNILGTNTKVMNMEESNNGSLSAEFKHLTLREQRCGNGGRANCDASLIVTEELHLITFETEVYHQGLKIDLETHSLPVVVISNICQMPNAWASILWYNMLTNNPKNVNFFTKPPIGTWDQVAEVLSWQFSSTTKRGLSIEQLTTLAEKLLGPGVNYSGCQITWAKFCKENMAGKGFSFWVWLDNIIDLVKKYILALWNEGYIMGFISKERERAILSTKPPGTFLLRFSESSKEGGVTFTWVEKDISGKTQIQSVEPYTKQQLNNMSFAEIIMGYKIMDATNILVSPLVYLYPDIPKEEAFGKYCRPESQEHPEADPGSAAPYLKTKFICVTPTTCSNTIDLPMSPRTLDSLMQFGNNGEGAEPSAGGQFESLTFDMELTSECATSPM

`CN(C)CCCN`: the result in [1], in [2], in assay [3], in assay [4], in [5] and in [6] was inactive. Moreover, the call in [7], in [8], in [9], in assay [10], in [11] and in assay [12] was inactive. For the same compound, the compound was classed as inactive in assay [13], in assay [14], in assay [15], in assay [16], in assay [17] and in [18]. In [19], the outcome was inactive.

Usually AC50 stands for the midpoint of the concentration-response curve, whichever way the signal moves. For the compound `CC(=O)OCc1ccc2c(c1)OCO2`, the call in assay [1], in assay [2], in assay [3], in [4], in assay [5] and in [6] was inactive. Also, the compound was classed as inactive in assay [7], in assay [8], in [9], in assay [10], in assay [11] and in assay [14]. The result in [15], in assay [16], in assay [17], in assay [18], in assay [19] and in [20] was inactive. In addition, in assay [12], the AC50 is 26.9 µM (active).

As to `Clc1ccc(Cl)c(Cl)c1Cl`, the compound was classed as inactive in assay [1], in assay [2], in [3], in assay [4], in assay [5] and in [6]. For the same compound, the compound was classed as inactive in assay [7], in assay [8], in [9], in assay [11], in assay [12] and in assay [13]. Further, the compound was classed as inactive in assay [14], in assay [15], in [16], in assay [17], in assay [18] and in assay [19]. The compound was classed as inactive in assay [20].

Take `CCCCCCOC(=O)CC`: the outcome in assay [1], in assay [2], in assay [3], in assay [4], in assay [5] and in assay [6] was inactive. The outcome in assay [7], in assay [8], in assay [9], in [10], in [11] and in [12] was inactive. For the same compound, the compound was classed as inactive in assay [13], in assay [14], in assay [15], in [16], in assay [17] and in [18]. The outcome in assay [19] and in [20] was inactive.

As for `N#Cc1nc(Cl)c(Cl)c(Cl)c1Cl`, the AC50 was 4.18 µM (active) in assay [1]; 2.79 µM (active) in [3]; 3.71 µM (active) in assay [6]; 5.48 µM (active) in [7]; 5.66 µM (active) in assay [8]; 2.63 µM (active) in [9]. Moreover, the AC50 in [11] was 5.32 µM (active); in assay [12], 5.5 µM (active); in assay [15], 5.26 µM (active); in [17], 5.74 µM (active). The compound was called inactive in assay [2], in assay [4], in [5], in assay [10], in assay [13] and in [14]. Moreover, the compound was classed as inactive in assay [16], in [18] and in [19].

On to `O=C(O)c1ccc([N+](=O)[O-])cc1`, for which the result in assay [1], in assay [2], in [3], in [4], in [5] and in assay [6] was inactive. Moreover, the result in [7], in [8], in assay [9], in [10], in assay [12] and in assay [14] was inactive. For the same compound, the call in assay [15], in assay [16], in assay [17], in assay [18] and in assay [20] was inactive.

With `CCc1c(C)cc(N)c(CC)c1N`, the outcome in assay [1], in [2], in [3], in assay [4], in [5] and in assay [6] was inactive. Also, the call in assay [7], in assay [8], in [9], in [10], in assay [11] and in assay [14] was inactive. Further, the result in assay [15], in assay [16], in assay [17], in assay [18], in [19] and in assay [20] was inactive. The AC50 in [12] is 64.5 µM (active).

Source of the values: PubChem BioAssay (EPA / NIEHS).
